Screening results (PubChem BioAssay)
Compounds with a hit are over-represented: about 3.4% of the library has one in this group of screens.
FBW7 activator: activators of human E3 ligase FBW7 | AID 1259310 | Q969H0 | hit rate 0.13% among 650,000 | AlphaScreen FBW7–phospho-cyclin E peptide binding, activator screen | normalized activity (activation), % at 26.1 µM; in the data active = normalized activity above about 1.9%;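 note: purified mutant Fbw7 with reduced substrate affinity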
MITF primary: blocks human microphthalmia-associated transcription factor; O75030; AlphaScreen MITF homodimerization, bead proximity signal; inhibition, % at 2.6 µM; hit rate 0.91% among 650,000; AID 1259374; in the data active = inhibition above about 50%
Target sequence (O75030 whole entry, looked up): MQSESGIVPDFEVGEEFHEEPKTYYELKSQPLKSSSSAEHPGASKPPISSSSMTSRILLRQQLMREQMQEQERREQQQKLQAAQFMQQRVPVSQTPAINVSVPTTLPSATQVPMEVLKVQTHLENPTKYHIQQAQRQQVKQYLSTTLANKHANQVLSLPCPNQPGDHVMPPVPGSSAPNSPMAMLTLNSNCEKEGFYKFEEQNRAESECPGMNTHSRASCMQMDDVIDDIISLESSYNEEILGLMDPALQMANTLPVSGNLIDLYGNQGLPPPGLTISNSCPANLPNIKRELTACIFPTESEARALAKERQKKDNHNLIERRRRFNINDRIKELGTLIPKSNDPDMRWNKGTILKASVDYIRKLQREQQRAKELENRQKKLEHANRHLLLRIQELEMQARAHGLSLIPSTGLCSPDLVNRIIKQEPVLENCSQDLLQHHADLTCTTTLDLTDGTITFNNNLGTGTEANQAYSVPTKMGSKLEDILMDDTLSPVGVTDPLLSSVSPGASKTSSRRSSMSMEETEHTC
GPR151 activ: human GPR151 activation; AID 1508602; PathHunter beta-arrestin GPR151 cells, luminescence; activation, % at 11.2 µM; hit rate 1% among 650,000; Q8TDV0; in the data active = activation above about 4.9%
TEAD-YAP inh: TEAD-YAP interaction inhibition; HEK-TIYL cells, TEAD-Gal4/YAP UAS-luciferase luminescence; inhibition, % at 9.12 µM; hit rate 1.4% among 640,000; AID 1259422; in the data active = inhibition above about 32%
GPR151 conf act: confirmation of human GPR151 activators | GPR151 PathHunter beta-arrestin cells, luminescence, 90 min; % of EA-reagent control over plate median | 6,700 tested, under 10 active | AID 1508609 | activation, % at 11.2 µM | shares compounds with GPR151 activ;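 active = mean percent activation across replicates above the confirmation screen cutoff of 4.91%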
GPR119 ag: counter-screen for GPR151 activators: effect on human GPR119; shares compounds with GPR151 activ; GPR119 PathHunter beta-arrestin cells, luminescence, 90 min; 0 = compound-well median, 100 = enzyme-acceptor control; activation, % at 11.2 µM; hit rate 0.3% among 6,700;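 active = mean percent activation in the counterscreen above 29.09%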;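 note: counterscreen on off-target GPR119 to flag nonselective hits from the GPR151 activator screen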
Large screens that a line does not name were inactive (follow-up assays come after a bar, where shown); ! = not active in a repeat.

CC(/C=C1\N=C(c2ccc(Br)cc2)OC1=O)=C\c1ccccc1	none
COCCCN1C(=S)NC2c3cc(Br)ccc3OC1(C)C2C (stereo not given)	none
Cc1ccsc1/C=C1\SC(=N)N(c2ccc(F)cc2)C1=O	GPR151 activ 23 | GPR151 conf act inactive | GPR119 ag inactive
O=C(N/N=C/c1ccccc1O)c1ccc(Cl)cc1Cl	GPR151 activ 5.1 | GPR151 conf act inactive | GPR119 ag inactive
CC(=O)NC1(c2ccccc2)CCN(CC2CCCO2)CC1 (stereo not given)	none
CC(C)C(=O)Nc1nnc(SCc2ccc(Cl)cc2)s1	GPR151 activ 5.1 | GPR151 conf act inactive | GPR119 ag inactive
COC(=O)C1=C(C)NC2=C(C(=O)CC(c3ccc(OC)c(OC)c3)C2)C1c1cc(OC)c(OC)c(OC)c1 (stereo not given)	none
O=C(CN1Cc2ccccc2OC(c2ccsc2)C1)NCc1nc2ccccc2[nH]1 (stereo not given)	none
CCC(C)C(=O)Nc1cc(OC)c(OC)cc1C(=O)O (stereo not given)	GPR151 activ 7.1 | GPR151 conf act inactive | GPR119 ag inactive
NC(=O)c1c(NC(=O)CCS(=O)(=O)c2ccccc2)sc2c1CCCC2	none
c1ccc(Oc2nc(NC3CC3)c3ncn(-c4ccsc4)c3n2)cc1	GPR151 activ 6.6, TEAD-YAP inh 88 | GPR151 conf act inactive | GPR119 ag 46
COc1ccc(NC(=O)c2nn(-c3ccccc3OC)c(=O)c3ccccc23)cc1OC	none
COc1ccc(CN2CCN(Cc3cc(OC)c4c(c3)OCO4)CC2)c(OC)c1	none
Cc1ccc(C(C)CCN2CCC3(CCC(CNC(=O)C(C)C)O3)CC2)o1 (stereo not given)	GPR151 activ 7.8 | GPR151 conf act inactive | GPR119 ag inactive
NC(=O)COc1ccc(NC(=O)c2cncc(Br)c2)cc1	GPR151 activ 6.1 | GPR151 conf act inactive | GPR119 ag inactive
CC12C=CC(C)(O1)C1C(=O)N(c3ccc(-c4ccccc4)cc3)C(=O)C12 (stereo not given)	GPR151 activ 5.7 | GPR151 conf act inactive | GPR119 ag inactive
CCN1C(C(=O)c2ccccc2)=C(NC(=O)c2ccc(Cl)cc2)c2ccccc2S1(=O)=O	none
CCOc1ccc(CSc2n[nH]c(CC)n2)cc1	none
O=C(COc1ccccc1[N+](=O)[O-])N/N=C/c1ccccc1Cl	GPR151 activ 22 | GPR151 conf act inactive | GPR119 ag inactive
COCCCNCCOCCOc1c(C)cc(C)cc1C	none
Cn1c(=O)oc2cc(S(=O)(=O)N3CCC(N4CCCCC4)CC3)ccc21	GPR151 activ 5.9 | GPR151 conf act inactive | GPR119 ag inactive
COc1ccccc1OC(C)C(=O)Nc1c(C)n(C)n(-c2ccccc2)c1=O (stereo not given)	GPR151 activ 6.7 | GPR151 conf act inactive | GPR119 ag inactive
COc1cc(Nc2nc(NCc3cccnc3)c3ncn(-c4ccccc4)c3n2)cc(OC)c1OC	none
O=C(C1CCCCC1)N1CCOc2ccc(CN3CCN(Cc4ccccn4)CC3)cc2C1	GPR151 activ 5.0 | GPR151 conf act inactive | GPR119 ag inactive
COc1cccc(Cc2nc3c(OC)cc(-c4cn[nH]c4)cc3c(=O)[nH]2)c1	none
Cc1ccccc1CN1CCC(N2CCC(C(=O)N3CCCC3)CC2)CC1	none
COC(=O)c1cnc(NCc2ccccn2)c2ccccc12	none
O=C1CCCN1CCCNc1nc(NCCN2CCOCC2)c2ncn(CCN3CCCC3=O)c2n1	GPR151 activ 6.4 | GPR151 conf act inactive | GPR119 ag inactive
O=C(COc1ccc(Cl)cc1Cl)NC1CC2CCC1C2 (stereo not given)	GPR151 activ 5.3 | GPR151 conf act inactive | GPR119 ag inactive
CCC(=O)NC(=S)Nc1cc(OC)ccc1OC	none
O=S(=O)(NCc1cccnc1)c1ccc(Cl)cc1	none
O=C(CN1C(=O)CCC1=O)Nc1ccc(Cl)c(C(F)(F)F)c1	GPR151 activ 6.6 | GPR151 conf act inactive | GPR119 ag inactive
CSc1nc2sccn2c(=O)c1C(=O)NC1CCC(O)CC1 (stereo not given)	GPR151 activ 6.8 | GPR151 conf act inactive | GPR119 ag inactive
COc1ccc(CCNC(=O)C(Cl)Cl)cc1	none
COc1ccc(CCNC(=O)c2[nH]c(C)c(C(C)=O)c2C)cc1OC	none
COc1cccc(-c2nc(C3CCCN3C(=O)CCCC(=O)O)n3ccccc23)c1 (stereo not given)	GPR151 activ 5.7 | GPR151 conf act inactive | GPR119 ag inactive
Cn1c2c(c(=O)n(C)c1=O)C(c1ccc(Cl)cc1)C1=C(CC(C)(C)CC1=O)N2 (stereo not given)	GPR151 activ 5.5 | GPR151 conf act inactive | GPR119 ag inactive
O=C(NCc1ccccn1)c1cccc(OC2CCN(C3CCSCC3)CC2)c1	GPR151 activ 8.7 | GPR151 conf act inactive | GPR119 ag inactive
O=C(Nc1c(Cl)cccc1Cl)N[C@H]1C[C@H]2C(=O)N[C@@H](Cc3ccccc3)C(=O)N2C1	none
CCc1ccc(-n2c(C)cc(/C=C3/C(=N)N4C=CSC4=NC3=O)c2C)cc1	none
COc1ccccc1N1CCN(C(=O)c2ccccc2C)CC1	none
Cc1ccc(CN2CCNC(=O)C2CC(=O)N2CCN(Cc3csc(C)n3)CC2)o1 (stereo not given)	GPR151 activ 5.1 | GPR151 conf act inactive | GPR119 ag inactive
COc1cc(/C=C/c2nc3cc(Cl)ccc3c(=O)n2-c2ccc(NC(C)=O)cc2)cc(OC)c1OC	none
CCOc1ccc2c(c1)C(C)=CC(C)(C)N2C(=O)CCl	none
O=C(COc1ccccc1Cl)NC1CCCCCC1	GPR151 activ 4.9 | GPR151 conf act inactive | GPR119 ag inactive
CS(=O)(=O)N(CC(=O)NC1CC1)c1cc(Cl)c(Cl)cc1Cl	none
Cc1ccc(S(=O)(=O)N(C)CC(=O)OCc2cc([N+](=O)[O-])cc3c2OCOC3)cc1	GPR151 activ 8.1 | GPR151 conf act inactive | GPR119 ag inactive
COC(=O)c1ccccc1NC(=O)c1ccc(Cl)c(Cl)c1	GPR151 activ 5.1 | GPR151 conf act inactive | GPR119 ag inactive
O=C1CCCN1CCn1cnc2c(NC3CC3)nc(Nc3ccncc3)nc21	GPR151 activ 12 | GPR151 conf act inactive | GPR119 ag inactive
Nc1ccc(C(=O)Nc2ccc(Oc3cccc(Oc4ccc(NC(=O)c5ccc(N)cc5)cc4)c3)cc2)cc1	GPR151 activ 6.1 | GPR151 conf act inactive | GPR119 ag inactive
COc1ccc2ccccc2c1C1C(C(N)=O)=C(C)N=C2SCC(=O)N21 (stereo not given)	none
CC1=Nc2ccc(C)cc2/C1=C/c1sc(=S)[nH]c1O	none
COc1cc(/C=N/O)ccc1OCc1ccc(F)cc1	none
Cc1ccc(C)c(-c2cc(C(=O)NN3CCOCC3)c3ccccc3n2)c1	GPR151 activ 5.4 | GPR151 conf act inactive | GPR119 ag inactive
CC(C)CN1C(=O)NC(NC(=O)c2ccccc2)(C(F)(F)F)C1=O (stereo not given)	none
